The sample as a whole holds a higher share of hits than the screen did.
Pf Dd2 inh: inhibitors of Plasmodium falciparum Dd2 growth. P. falciparum Dd2 growth, SYBR Green, 72 h. Potency, µM (titrated, usually from 28.9 µM), without a hit: at the highest dose activity, negative = inhibition, usual class: inhibitors. hit rate 4.3% among 120,000. AID 1347417; active means well fitted inhibition curve with a large enough effect;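 further: plate controls were DMSO vehicle for no effect and reference drug for full effect; nearly all actives have a fitted effect of over 65% in size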
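Readout: SYBR Green fluorescence, 485 nm excitation, 535 nm emission, after ~16 h lysis at 37C. Before that, Dd2-infected red cells (2.5% hematocrit) grew 72 h with compound, 29 uM top final concentration.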
An asterisk follows results filed as active; i = inactive; [ ] = another dose, or the depositor's remark. Potency means the concentration at half of the fitted maximal effect.

SMILES | Pf Dd2 inh
COc1cc(-c2nc(C3CC(=O)N(c4ccc(Cl)cc4)C3)no2)cc(OC)c1OC (stereo unspecified) | -22%
Cc1ccc2nc(N(Cc3cccnc3)C(=O)C3CCCCC3)sc2c1 | 2.5µM*
Cn1cc(CN2CCN3CCCC3C2)c(-c2ccc(C3CCCCC3)cc2)n1 (stereo unspecified) | 8.9µM*
O=C(NCc1ccc2c(c1)OCO2)c1nc(-c2cccc(C(F)(F)F)c2)c2ccccn12 | i
CCc1nc(-c2c3n(c(=O)n(CC(=O)NCc4ccc(F)cc4)c2=O)CCCCC3)no1 | i
COC(=O)CCNC(=O)C1CN(S(=O)(=O)c2cccnc2)CC12CCCCC2 (stereo unspecified) | -10%
CN(C)C(=O)N1CCC2(CC1)CN(C(=O)c1cccc3[nH]ccc13)Cc1ccccc1O2 | -28%
Cc1noc(C)c1S(=O)(=O)N1C[C@@H](F)C[C@H]1C(=O)N1CCc2ccccc2C1 | i
O=C(Nc1ccc(C(F)(F)F)cc1)C1CCCN(S(=O)(=O)c2cccc3cccnc23)C1 (stereo unspecified) | 11µM*
Cn1nc(-c2ccccc2F)c2cc(C(=O)Nc3cc(F)ccc3F)sc21 | 25%
CC1CCCCN1C(=O)CSc1nnc(-c2ccccc2Cl)o1 (stereo unspecified) | -18%
CCc1ccc(S(=O)(=O)c2nnn3c2nc(NCc2ccc(F)cc2)c2ccccc23)cc1 | -24%
CCC(C)NC(=O)c1ccc2c(c1)N(Cc1cccc(Cl)c1)C(=O)c1ccccc1S2=O (stereo unspecified) | -23%
O=C(CCCc1nc2ccccc2[nH]1)N1CCc2c(nc3cc(-c4ccccc4)[nH]n3c2=O)C1 | 25%[5.79 µM]
Cc1cccc(C(=O)Nc2cc(-c3nc4cccnc4s3)ccc2C)c1 | 4%
CN(C(=O)CN1C(=O)NC2(CCOCC2)C1=O)C1CCCCC1 | 13%
Cc1ccc(CCNC(=O)Cn2c(-c3cccs3)cc3ccccc32)cc1 | 13µM*
O=C(N1CCN(Cc2ccccc2)CC(O)C1)C1(N2CCCC2)CCCC1 (stereo unspecified) | 4.5µM*
CCOC(=O)c1ccc(NC(=O)Cc2noc3ccc(C)cc23)cc1 | -5%
CC(C)NC(=O)N1CCCCCNC(=O)CC1c1ccccc1 (stereo unspecified) | -20%
O=C(Nc1ccc(-c2nnc3n2CCCC3)cc1)c1cccc(Cl)c1 | -78%
O=C(C1CCc2nnc(C3CCN([S+](=O)([O-])c4ccccc4)CC3)n21)N1CCN(c2ncccn2)CC1 (stereo unspecified) | 7%
CCN1CCC2(CCC1=O)CN(C(=O)CCc1cccnc1)CCN2C (stereo unspecified) | -7%
O=C(NC1CCCCC1)c1ccc(Cn2c(SCc3ccccc3F)nc3cccnc32)cc1 | i
O=C(CC1CCN(C(=O)NC2CCCCC2)C1)NCc1ccccc1 (stereo unspecified) | 10%
SMILES | Pf Dd2 inh
O=C(c1nnn2cc(-c3ccc(F)cc3)[nH]c(=O)c12)N1CCCCC1 | -1%
CC(C)C1=NOC2(CCN([S+](=O)([O-])c3ccccc3)C2)C1 (stereo unspecified) | 13%
COCC[C@]1(O)CCN(C(=O)c2cccc(S(N)(=O)=O)c2)C[C@H]1C | 1%
COc1cc(NC(=O)Cn2c(-c3ccccc3)nc(C)c(CCO)c2=O)cc(OC)c1 | 8.9µM*
COc1cc(C(=O)NC(c2ccc(Cl)cc2)c2cc(Cl)c3cccnc3c2O)cc(OC)c1OC (stereo unspecified) | 2.8µM*
CCc1ccccc1NC(=O)Cn1cc(C(=O)c2ccncc2)c(=O)c2cc(C)ccc21 | i
COc1cccc(CC(=O)NCc2ccc(Cl)s2)c1 | -6%
CCCN1CCC2(CCN(C(=O)c3ccc(F)cc3)CC2)Oc2ccccc21 | i
COc1ccc(C2Cn3cnc(C(=O)N4CCC(C(=O)NC(C)c5ccccc5)CC4)c3CO2)cc1 (stereo unspecified) | -18%
C=CCn1cc(CN2CCC(Oc3ccc4ccccc4c3)(C(=O)O)CC2)cn1 | 8%
Cc1cn2nc(C(=O)NCCc3ccc(S(N)(=O)=O)cc3)cc2c(N2CCCC2)n1 | 22%
Cc1ccc(NC(=O)c2ccc3c(c2)N(C)C2CCCN2C3=O)cc1 (stereo unspecified) | i
CC1=CCN(Cc2ccc(OCC(O)CN3CCN(C)CC3)cc2)CC1 (stereo unspecified) | 7%
O=C(CSc1nc2ccccc2nc1Cc1ccccc1)N1CCN(c2ccccc2)CC1 | 44%
O=C(NC1CCN(c2cc(-c3ccc(F)cc3)[nH]n2)C1)c1ccncc1 (stereo unspecified) | -19%
O=C(N1CCCC1)N1CCn2c(nnc2C2CCCN2)C1 (stereo unspecified) | 14%

High-throughput results as filed in PubChem.
